High-throughput results deposited in PubChem by several laboratories.
Rows were chosen to be rich in hits. Some 3.8% of all compounds tested hit in one or more screens of this group.
PAFAH1B2 FP inh – blocks human PAF acetylhydrolase 1b catalytic subunit 2 | 1.2% of 340,000 active | inhibition, % at 3.39 µM | AID 492953 | recombinant PAFAH1B2, FP-rhodamine activity probe, fluorescence polarization;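 active means inhibition above the mean of all tested compounds plus 3 SD, cut at about 24% in these data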;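 further: 0% = enzyme with DMSO and 100% = wells lacking PAFAH1B2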
Target sequence (P68402 whole entry, looked up): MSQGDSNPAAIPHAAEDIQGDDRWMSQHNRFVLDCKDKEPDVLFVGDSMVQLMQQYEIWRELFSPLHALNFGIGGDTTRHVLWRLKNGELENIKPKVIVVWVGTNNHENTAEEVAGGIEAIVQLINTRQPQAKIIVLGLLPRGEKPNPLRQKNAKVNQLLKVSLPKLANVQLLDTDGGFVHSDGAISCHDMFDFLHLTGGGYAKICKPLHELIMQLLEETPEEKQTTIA
PAFAH2 inh – inhibitors of human PAFAH2; recombinant PAFAH2, FP-rhodamine activity probe, fluorescence polarization; inhibition, % at 3.39 µM; 0.99% of 340,000 active;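 active means inhibition above the mean over all tested compounds plus 3 SD, cut at about 30% in these data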;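 further: inhibitors block probe labeling of enzyme so polarization drops; 0% = enzyme with DMSO and 100% = wells lacking PAFAH2 protein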
PAFAH1B3 FP inh – PAFAH1B3 (human) inhibition. Q15102. recombinant PAFAH1B3, FP-rhodamine probe, fluorescence polarization. inhibition, % at 3.39 µM. 0.28% of 340,000 active. AID 492972;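 active means inhibition above the screen-wide average of all tested compounds plus 3 SD, cut at about 25% in these data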;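 further: 0% = enzyme with DMSO only and 100% = wells lacking PAFAH1B3 protein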
DSG3 Ab inh – inhibitors of pemphigus antibody binding to human desmoglein-3 | DSG3-coupled beads, scFv-anti-DSG3-GFP binding, flow cytometry; hits give low values | 0.48% of 310,000 active | binding (percent of control), % at 10 µM | P32926;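 active means binding more than 3 SD below its plate's average and above zero; inconclusive means below that plate limit but binding exactly zero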;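 further: hits lower antibody fragment binding to DSG3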
pPAFAH FP inh – inhibitors of human plasma PAF acetylhydrolase (pPAFAH); Q13093; recombinant pPAFAH, FP-rhodamine probe fluorescence polarization; inhibition, % at 3.39 µM; 1.5% of 330,000 active; AID 463082;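 active means inhibition above the mean inhibition across the screen plus 3 SD, cut at about 25% in these data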;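 further: inhibitors block binding of the rhodamine activity-based probe so polarization drops; 0% = enzyme with DMSO and 100% = wells lacking pPAFAH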
PfM18AAP inh-1 – PfM18AAP enzyme inhibition. 1.2% of 290,000 active. AID 1822. inhibition, % at 7.35 µM. recombinant PfM18AAP, H-Glu-NHMec fluorogenic cleavage;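 active means inhibition above the campaign mean inhibition over all tested compounds plus 3 SD, cut at about 28% in these data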;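 further: 0% = plate median of test compound wells and 100% = 2 mM ZnCl2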
PfM18AAP inh-2 – confirmation of Plasmodium falciparum M18 aspartyl aminopeptidase inhibitors | inhibition, % at 7.35 µM | 28% of 2,400 active | recombinant PfM18AAP, H-Glu-NHMec fluorogenic cleavage | shares compounds with PfM18AAP inh-1;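 active means mean inhibition over replicate wells above the hit cutoff set for the earlier primary screen, cut at about 29% in these data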;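 further: 0% = median of test compound wells and 100% = 2 mM ZnCl2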
CTSL1 confirm – counter-screen for PFM18AAP inhibitors: confirmation of human cathepsin L inhibitors. AID 2178. purified cathepsin L1, Z-Leu-Arg-MCA fluorescence. 2,400 tested, under 10 active. shares compounds with PfM18AAP inh-1. inhibition, % at 5.96 µM;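 active means average inhibition across replicates above the hit cutoff set in the earlier primary screen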;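 further: 0% = median of test compound wells and 100% = Z-Phe-Ala-diazomethylketone 1 µM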
Target sequence (P07711 whole entry, looked up): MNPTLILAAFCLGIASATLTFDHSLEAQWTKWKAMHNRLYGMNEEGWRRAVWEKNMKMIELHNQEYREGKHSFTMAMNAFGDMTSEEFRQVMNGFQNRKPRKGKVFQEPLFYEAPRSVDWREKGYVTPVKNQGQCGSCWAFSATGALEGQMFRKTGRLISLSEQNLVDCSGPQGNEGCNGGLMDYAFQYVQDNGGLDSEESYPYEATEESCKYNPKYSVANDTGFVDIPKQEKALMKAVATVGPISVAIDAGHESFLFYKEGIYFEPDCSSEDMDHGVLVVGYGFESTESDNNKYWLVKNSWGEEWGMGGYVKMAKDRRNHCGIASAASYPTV
* = called active by the depositor; ? = inconclusive; · = no result given.

SMILES	PAFAH1B2 FP inh	PAFAH2 inh	PAFAH1B3 FP inh	DSG3 Ab inh	pPAFAH FP inh	PfM18AAP inh-1	PfM18AAP inh-2	CTSL1 confirm
N#C/C(=C\c1ccc(O)c(O)c1)C(=O)NCCCc1ccccc1	38.3*	25.1	22.5	107.4	27.2*	33.9*	-9.5	-2.7
CCOc1ccc(NC(=O)c2sc3nc(N4CCOCC4)c4c(c3c2N)CC(C)(C)OC4)cc1	2.1	-5.2	0.6	91.4	2.6	42.4*	-0.1	-1.3
COc1cccc(NC(=O)CCC2CCN(C(=O)c3sccc3C)CC2)c1	2.2	3.9	6.6	112.8	3.0	3.1	·	·
COc1cc(C(=O)OCC(=O)Nc2ccc(F)cc2F)cc(OC)c1OC	1.1	3.9	2.0	100.0	-2.8	-17.0	·	·
Cc1cc(C)c2c(=O)n(CC(=O)NCCCN3CCOCC3)sc2n1	9.1	-1.9	13.8	48.8	-3.3	54.0*	32.0*	0.4
CCC(C)n1ncn(-c2ccc(N3CCN(c4ccc(O)cc4)CC3)cc2)c1=O (centres undefined)	4.2	6.5	-1.3	123.9	-1.6	33.7*	-22.1	-4.8
CCc1nnc(NC(=O)CSc2nnc(Cc3ccc(OC)cc3)o2)s1	9.6	8.5	6.9	103.7	1.1	41.2*	-33.0	-3.0
CC(=O)Nc1cc(C)ns1	1.8	9.9	13.8	·	·	·	·	·
COc1cccc(C(c2c(N)[nH]c(=S)[nH]c2=O)c2c(N)[nH]c(=S)[nH]c2=O)c1	·	·	·	99.1	0.7	33.1*	-1.8	6.6
CC(=O)NNC(=O)CN1C(=O)/C(=C/c2ccccc2)SC1=S	4.9	3.4	2.3	89.7	-7.2	34.5*	-29.5	4.3
N#CC(C(O)c1ccccc1)N1CCOCC1 (centres undefined)	·	·	·	103.5	·	·	·	·
Cc1ccc(NC(=O)c2ccc(OCC3CCCO3)cc2)cc1Cl (centres undefined)	·	·	·	93.7	·	·	·	·
Cc1nc2ccccc2nc1N/N=C/c1ccc(O)cc1	-3.3	2.4	3.1	106.0	-9.5	36.8*	10.0	-2.2
O=C(NNc1cccc(Cl)n1)c1c(Cl)cccc1Cl	-1.9	-10.2	-5.7	98.6	6.5	56.1*	27.1	4.0
O=C(Nc1cc(N2CCOCC2)ncn1)NC1(C(F)(F)F)Oc2ccccc2O1	0.9	2.5	9.9	99.8	2.2	75.6*	66.2*	1.3
CCOc1ccccc1N/C(=C(/C(Cl)=C(Cl)Cl)[N+](=O)[O-])n1cncn1	5.8	13.5	6.3	103.5	4.2	82.8*	73.5*	4.7
Cc1ccc(C)c(N2CCN(C(=O)Cc3ccc(NC4=NC5CS(=O)(=O)CC5S4)cc3)CC2)c1 (centres undefined)	0.5	-0.6	0.8	104.1	-0.2	2.5	·	·
O=C(CNC(=O)c1ccco1)OCC(=O)c1ccc([N+](=O)[O-])cc1	2.5	3.1	10.1	104.8	0.4	39.5*	-4.2	-0.3
O=C(N/N=C/c1cc([N+](=O)[O-])ccc1O)C1C2CCCCC21 (centres undefined)	·	·	·	·	4.2	-6.0	·	·
CC(C)Sc1ccccc1C(=O)Nc1ccc2c(c1)n(C)c(=O)n2C	7.3	5.9	14.0	98.2	·	-2.2	·	·
Cc1[nH]n(-c2ccccc2)c(=S)c1C=NCCCN=Cc1c(C)[nH]n(-c2ccccc2)c1=S	-0.9	5.0	13.5	99.8	-0.1	58.6*	-3.6	1.4
Cc1ccc(S(=O)(=O)N2CCN(C(=O)c3ccc4nc[nH]c4c3)CC2)cc1	4.5	5.9	2.3	100.8	8.2	·	·	·
Cc1ccc(/C=c2\sc3n(c2=O)CN(c2cccc(Br)c2)CN=3)o1	6.5	0.9	5.7	86.8	1.7	37.3*	-58.3	-1.7
S=C(Nc1cccc(Cl)c1Cl)Nn1cnnc1	1.7	2.4	3.3	101.3	6.8	82.2*	82.2*	-0.7
CCOc1ccc(OCCC(=O)OCC(=O)NC(C)c2ccccc2)cc1 (centres undefined)	1.6	4.1	2.3	98.6	20.3	·	·	·
SMILES	PAFAH1B2 FP inh	PAFAH2 inh	PAFAH1B3 FP inh	DSG3 Ab inh	pPAFAH FP inh	PfM18AAP inh-1	PfM18AAP inh-2	CTSL1 confirm
CCN(CCO)c1ncnc2c1sc1nc(C(C)C)c3c(c12)CC(C)(C)OC3	0.8	-1.1	2.5	101.7	5.1	2.6	·	·
O=c1[nH]sc2ccccc12	-1.4	1.1	-0.2	67.9	·	49.7*	30.0*	2.3
O=C(O)c1ccc(Nc2nc3ccccc3nc2NS(=O)(=O)c2ccc(F)cc2)cc1	7.4	7.0	9.1	·	15.7	-14.5	·	·
CC(=O)Nc1cccc(NC(=O)Cc2cccs2)c1	-2.0	1.4	8.8	91.3	10.5	3.3	·	·
Cc1cccc(C(=O)Nc2ccc(C(=O)N/N=C/c3ccc(C)o3)cc2)c1	0.8	3.6	-6.2	99.2	-0.6	41.8*	-31.3	3.0
CC1(C)CC(CC(=O)NNc2nc(-c3ccccc3)cs2)C(=O)O1 (centres undefined)	1.1	7.3	7.5	102.2	-0.5	34.0*	-1.4	-6.6
O=C(CSc1nc2[nH]ncc2c(=O)n1-c1ccccc1)NCc1cccs1	5.0	-1.0	4.2	96.8	1.6	56.9*	39.2*	-0.4
CCN(CC)c1ccc(/C=N/n2c(=S)[nH]nc(C)c2=O)cc1	4.6	2.5	1.9	101.8	-0.9	34.5*	-37.7	2.4
Cc1ccc(/C=N/NC(=O)c2cccc(NC(=O)c3ccccc3C)c2)o1	0.2	-15.4	4.0	105.0	1.0	9.0	·	·
CC1C(c2ccccc2)OCCN1C(=S)NC(=O)c1ccccc1 (centres undefined)	·	·	·	102.1	·	·	·	·
O=C(Nc1cccc(Cl)c1Cl)Nn1cnnc1	-2.6	-3.7	-5.7	100.7	-2.4	84.3*	76.9*	-2.6
Cc1cc(C)c2c(=O)n(CC(=O)NCCCN3CCN(c4ccccc4F)CC3)sc2n1	·	·	·	·	5.4	46.5*	-9.1	0.2
NS(=O)(=O)c1ccc(NC(=O)NC2CCCCC2)cc1	3.2	3.1	0.1	95.9	-0.8	-5.7	·	·
Cc1ccc(Nc2nc(/N=C/NO)n[nH]2)cc1C	3.6	3.2	5.5	104.2	-3.2	33.4*	-4.0	-1.7
CC1(C)Cc2c(c(N3CCOCC3)nc3sc(C(N)=O)c(N)c23)CO1	-1.8	7.8	5.5	106.0	5.7	43.3*	11.3	3.1
CC(=O)NC(CC(=O)NNC(=O)c1cccs1)c1ccccc1 (centres undefined)	7.0	-0.2	4.7	95.9	-0.6	·	·	·
CC(C)c1ccc(N2C(=O)C(Cl)=C(N3CCOCC3)C2=O)cc1	-0.2	3.5	-2.4	·	4.7	38.1*	-28.5	-1.2
COc1cccc(/C=N/NC(=S)Nc2cccc(S(=O)(=O)N(C)C)c2)c1	3.2	4.4	5.6	88.8	1.9	-3.1	·	·
CCN1CCN(c2nnc(-c3ccc(C)cc3)c3ccccc23)CC1	-5.5	2.2	7.1	95.4	-1.8	1.5	·	·
